Test results: ChEMBL document CHEMBL4649982, “Selective targeting of Bromodomains of the Bromodomain-PHD Fingers family impairs osteoclast differentiation” (ACS Chem Biol, 2017)
Several values for one entry are separate records, joined by “and”; a condition that tells them apart may be missing. Equal values may be shown once.

Legend:
[1] = target: Bromodomain-containing protein 4 (Homo sapiens) (UniProt O60885); settings: Compound concentration 10.0 uM, Protein concentration 2.0 uM
[2] = target: T1, Transcription intermediary factor 1-alpha (Homo sapiens) (UniProt O15164); settings: Compound concentration 10.0 uM, Protein concentration 2.0 uM
T1 sequence (whole entry): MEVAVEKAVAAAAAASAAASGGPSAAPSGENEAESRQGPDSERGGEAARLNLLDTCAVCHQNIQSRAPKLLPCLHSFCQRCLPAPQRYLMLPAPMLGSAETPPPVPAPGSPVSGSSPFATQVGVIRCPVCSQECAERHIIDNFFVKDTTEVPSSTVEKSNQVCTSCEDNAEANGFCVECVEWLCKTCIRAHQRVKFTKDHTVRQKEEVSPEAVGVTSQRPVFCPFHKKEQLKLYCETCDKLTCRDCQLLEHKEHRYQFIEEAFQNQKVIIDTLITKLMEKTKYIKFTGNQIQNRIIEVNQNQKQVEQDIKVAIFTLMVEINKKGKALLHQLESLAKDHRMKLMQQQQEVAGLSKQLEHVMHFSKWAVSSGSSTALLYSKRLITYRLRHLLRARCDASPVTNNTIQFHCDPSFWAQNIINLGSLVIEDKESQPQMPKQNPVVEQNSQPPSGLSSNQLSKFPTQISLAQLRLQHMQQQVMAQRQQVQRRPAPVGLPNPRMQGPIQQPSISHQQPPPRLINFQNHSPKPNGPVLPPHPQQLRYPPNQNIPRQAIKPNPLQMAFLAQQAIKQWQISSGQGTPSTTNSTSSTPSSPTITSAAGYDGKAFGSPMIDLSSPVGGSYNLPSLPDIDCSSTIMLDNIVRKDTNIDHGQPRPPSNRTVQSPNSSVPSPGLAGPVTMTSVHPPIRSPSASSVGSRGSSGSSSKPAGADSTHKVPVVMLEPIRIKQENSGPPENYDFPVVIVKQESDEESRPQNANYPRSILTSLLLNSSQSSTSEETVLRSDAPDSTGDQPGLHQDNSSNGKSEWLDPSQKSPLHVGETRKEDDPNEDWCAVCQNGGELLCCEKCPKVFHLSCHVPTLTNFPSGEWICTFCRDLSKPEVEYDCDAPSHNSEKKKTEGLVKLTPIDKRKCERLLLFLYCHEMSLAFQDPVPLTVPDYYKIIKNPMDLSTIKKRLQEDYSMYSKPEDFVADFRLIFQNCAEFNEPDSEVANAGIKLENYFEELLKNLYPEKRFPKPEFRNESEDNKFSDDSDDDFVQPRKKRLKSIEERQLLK

In the case of `COc1cc2c(cc1NS(=O)(=O)c1ccc(Br)cc1C)n(C)c(=O)n2C`, the ΔTm [1] is reported as 1.42 °C and 2.26 °C and the ΔTm [2] is reported as 2.87 °C.
